Assay results taken from PubChem BioAssay AID431 (Sanford-Burnham Center for Chemical Genomics, 2006).
The whole screen tested about 63,000 compounds, of which about 1,100 (1.7%) were called active. The sample as a whole holds a higher share of actives than the screen did. Results with a measured potency or affinity are listed apart. Unmarked numbers belong to inactive results.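 Rule for the calls: active = compounds whose percent cytotoxicity in the single-dose primary screen, scaled between solvent and toxic-drug controls, exceeds 50; inactive = the rest.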

Experiment: viability loss of HPDE-C7K cells – cell-based, fluorescence, HTS, primary screen (AID 431);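 note: 0% = DMSO solvent wells and 100% = doxorubicin-treated wells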
Conditions: HPDE-C7K KRASV12 cells, Alamar Blue viability, 48 h; at 10 µM; active compounds read high

Question: Which cytotoxicity does the source give for `N=c1c2c(-c3ccccc3)c(-c3ccccc3)n(Cc3ccco3)c2ncn1CCN1CCOCC1` here?
Answer: 32.6%

Question: Which cytotoxicity does the source give for `CCOC(=O)CN1C(=O)C(O)(CC(=O)c2ccco2)c2ccccc21` (centres undefined) here?
Answer: -77.9%

Question: Which cytotoxicity does the source give for `O=S(=O)(c1ccccc1)c1nc(-c2ccco2)oc1NCc1cccnc1` here?
Answer: 14.5%

Question: Which cytotoxicity does the source give for `COc1ccccc1NC(=O)CN1CCC(n2nnc3cc(F)ccc32)CC1` here?
Answer: -3.1%

Question: With `CCOc1ccc(N(CC(=O)NC2CCCC2)S(=O)(=O)c2c(C)noc2C)cc1` as the compound, how does the cytotoxicity read?
Answer: 4.7%

Question: For `O=C(NCc1ccco1)c1cc2ccccc2o1`, which cytotoxicity is on record?
Answer: 7.8%

Question: For `Oc1ccc(Br)cc1-c1cc(-c2ccccc2F)[nH]n1`, which cytotoxicity is on record?
Answer: 18%

Question: For `COc1ccc(C(=O)Nc2nc(-c3cccs3)cs2)cc1`, which cytotoxicity is on record?
Answer: 38%

Question: With `COC(=O)C1=C(C)N=C2SCCC(=O)N2C1c1cccs1` (centres undefined) as the compound, how does the cytotoxicity read?
Answer: 12.3%

Question: Which cytotoxicity does the source give for `CCSC1=C(C#N)C(c2cccs2)C(C(=O)OC)=C(C)N1` (centres undefined) here?
Answer: 15.4%

Question: Which cytotoxicity does the source give for `Cc1ccc(C2(C(F)(F)F)NC(=O)N3CCCN=C3S2)cc1` (centres undefined) here?
Answer: -10.2%

Question: For `Cn1c(-c2cc(Br)ccc2O)n[nH]c1=S`, which cytotoxicity is on record?
Answer: 0.6%

Question: For `Cc1cc(NC(=O)C2CC(c3cccc(Br)c3)=NO2)no1` (centres undefined), which cytotoxicity is on record?
Answer: -11%

Question: Which cytotoxicity does the source give for `O=C1NC(c2ccncc2)Nc2ccccc21` (centres undefined) here?
Answer: -12.1%

Question: For `COc1ccc(NS(=O)(=O)c2ccc(Oc3ncccn3)cc2)cc1`, which cytotoxicity is on record?
Answer: 18.2%

Question: With `Cc1cccc(CN2CCN(c3ccccn3)CC2)c1` as the compound, how does the cytotoxicity read?
Answer: -9.1%

Question: Which cytotoxicity does the source give for `COc1ccccc1-c1nnc2n1N=C(C)CS2` here?
Answer: -13.6%

Question: For `O=C(Nc1ccccc1F)C1CCCN(S(=O)(=O)c2cccc3cccnc23)C1` (centres undefined), which cytotoxicity is on record?
Answer: 7%

Question: For `Cc1ccc(O)c(Sc2cc(C)ccc2O)c1`, which cytotoxicity is on record?
Answer: 65.2% (active)

Question: Which cytotoxicity does the source give for `Cc1nc(SCC(=O)CC(=O)OC(C)C)c(C#N)c(C)c1C` here?
Answer: -4.4%

Question: Which cytotoxicity does the source give for `COc1ccccc1NC(=O)C1=C(C)NC(SCC(=O)c2ccc(C)cc2)=C(C#N)C1c1ccco1` (centres undefined) here?
Answer: 38.3%

Question: For `CCOC(=O)c1c(NC(=O)c2nn(CC)cc2Br)sc2c1CCCCC2`, which cytotoxicity is on record?
Answer: 16.9%

Question: For `CCCCCOc1ccc(NS(C)(=O)=O)cc1`, which cytotoxicity is on record?
Answer: -26.8%

Question: For `COc1ccc(-c2ccc(SCC(=O)N3CCOCC3)nn2)cc1`, which cytotoxicity is on record?
Answer: -3.5%

Question: Which cytotoxicity does the source give for `Cc1cc(NCCOCCO)n2ncc(-c3ccc(Cl)cc3)c2n1` here?
Answer: 75.4% (active)

Question: With `Cc1cccc(C2CC(c3ccccc3)Nc3ncnn32)c1` (centres undefined) as the compound, how does the cytotoxicity read?
Answer: 0%

Question: Which cytotoxicity does the source give for `Cc1ccnc(SCCn2c(N3CCC(C)CC3)nc3c2c(=O)[nH]c(=O)n3C)n1` here?
Answer: 5.9%

Question: For `CN1CCN(c2nc(-c3ccccc3)c3cc(Cl)ccc3n2)CC1`, which cytotoxicity is on record?
Answer: 29.7%

Question: For `CN(C)Cc1c(O)ccc2occ(C(=O)c3ccccc3)c12`, which cytotoxicity is on record?
Answer: 6.6%

Question: For `Cc1nn(C(C)(C)C)c(OC(=O)c2cccs2)c1S(=O)(=O)c1ccccc1`, which cytotoxicity is on record?
Answer: 64% (active)

Question: Which cytotoxicity does the source give for `CCCCC(=O)Nc1ccc2c(c1)nc1n2CCOC1` here?
Answer: -4.8%

Question: With `O=C(Cn1c(=O)sc2ccccc21)NCCOc1ccccc1F` as the compound, how does the cytotoxicity read?
Answer: -11.5%

Question: For `COc1ccc(OC)c2[nH]c(=O)c(CCNC(=O)CC(C)C)cc12`, which cytotoxicity is on record?
Answer: -6.6%

Question: Which cytotoxicity does the source give for `CCc1oc2ccccc2c1C(=O)CCN1CCCCC1` here?
Answer: 9.9%

Question: For `COc1ccc(-c2cc(C(F)F)n3ncc(C(=O)NCCCN4CCCC4=O)c3n2)cc1`, which cytotoxicity is on record?
Answer: -8.7%

Question: Which cytotoxicity does the source give for `O=C(Nc1nc(-c2ccc3c(c2)OCO3)cs1)C1CC1` here?
Answer: -0.9%

Question: Which cytotoxicity does the source give for `O=C(CSc1nc(-c2ccccc2)nc2c1CCCC2)N1CCOCC1` here?
Answer: -14.2%

Question: Which cytotoxicity does the source give for `CCOc1ccc(NS(=O)(=O)c2ccc3[nH]c(=O)oc3c2)cc1` here?
Answer: 11.8%

Question: With `Cc1sc2nc(CN3CCOCC3)nc(N3CCC(C(N)=O)CC3)c2c1C` as the compound, how does the cytotoxicity read?
Answer: 2.3%

Question: For `O=C(CCCn1c(=S)[nH]c2ccccc2c1=O)NCc1ccco1`, which cytotoxicity is on record?
Answer: -11%

Question: Which cytotoxicity does the source give for `O=C(NCc1ccc(F)cc1)c1cc2n(n1)C(C(F)(F)F)CC(C1CC1)N2` (centres undefined) here?
Answer: -22%

Question: For `COc1ccccc1C(=O)N1CCN(c2cccc(Cl)c2)CC1`, which cytotoxicity is on record?
Answer: 31.3%

Question: Which cytotoxicity does the source give for `CC1(C)COCN1S(=O)(=O)c1ccc(C(=O)Nc2nnc(-c3ccc(Cl)s3)o2)cc1` here?
Answer: 93.6% (active)

Question: For `COc1cccc(-c2nn(-c3ccccc3)cc2CO)c1`, which cytotoxicity is on record?
Answer: 7.7%

Question: With `CCc1ncc(C(O)c2cccc(OC)c2OC)n1C` (centres undefined) as the compound, how does the cytotoxicity read?
Answer: 6.9%

Question: With `CCCCn1c(SCN2C(=O)c3ccccc3C2=O)nc2cc(S(N)(=O)=O)ccc21` as the compound, how does the cytotoxicity read?
Answer: -14.9%

Question: Which cytotoxicity does the source give for `CN(C)/C=C1\C(=O)c2ccc(N(C)C)nc2CC1c1ccccc1` (centres undefined) here?
Answer: 59.9% (active)

Question: With `O=C1COc2ccc(C(=O)c3ccccc3)cc2CN1` as the compound, how does the cytotoxicity read?
Answer: -4.7%

Question: For `O=C(Nc1cnn(Cc2ccccc2)c1)c1cc2nc(-c3ccco3)cc(C(F)(F)F)n2n1`, which cytotoxicity is on record?
Answer: 24.8%

Question: With `CC(C)C(NS(=O)(=O)c1ccc2c(c1)oc(=O)n2C)C(=O)N1CCN(Cc2ccccc2)CC1` (centres undefined) as the compound, how does the cytotoxicity read?
Answer: 7.1%

Question: For `O=C(COc1ccccc1Cl)NCc1ccncc1`, which cytotoxicity is on record?
Answer: -2.3%

Question: For `CCn1c(SCC(=O)Nc2ccc3c(c2)c2ccccc2n3CC)nnc1-c1cnccn1`, which cytotoxicity is on record?
Answer: 12.2%

Question: With `Cc1nn(Cc2ccccc2Cl)c(C)c1NC(=O)C1C2CCC(O2)C1C(=O)O` (centres undefined) as the compound, how does the cytotoxicity read?
Answer: 0.4%

Question: For `CCC(=O)c1ccccc1OCCCN1C(=O)NC(C)(C)C1=O`, which cytotoxicity is on record?
Answer: 21%

Question: With `CCOC(=O)C1C(C)N=C2SCC(=O)N2C1c1cccc(Br)c1` (centres undefined) as the compound, how does the cytotoxicity read?
Answer: -13%

Question: For `Cc1ccc2c(c1)C(c1ccccc1)N(C(=O)c1ccc(Br)o1)CC(=O)N2` (centres undefined), which cytotoxicity is on record?
Answer: -13.7%

Question: For `Cc1c(NC(=O)Nc2ccc(Cl)cc2)c(=O)n(-c2ccccc2)n1C`, which cytotoxicity is on record?
Answer: -17%

Question: For `CCOc1cccc(C(=O)Nc2cccc(-c3nnc(-c4ccccc4)o3)c2)c1`, which cytotoxicity is on record?
Answer: -9.8%

Question: Which cytotoxicity does the source give for `CC(C)c1ccc(NC(=O)C(c2ccccc2)N2CCN(C(=O)c3ccco3)CC2)cc1` (centres undefined) here?
Answer: -11.8%

Question: For `CC1CCCCN1S(=O)(=O)c1ccc(NC(=O)c2cccs2)cc1` (centres undefined), which cytotoxicity is on record?
Answer: 57.2% (active)

Question: For `CC(=O)c1c(C)nc(-c2ccc3c(c2)OCO3)n1O`, which cytotoxicity is on record?
Answer: -5.4%

Question: For `CC(C)C(c1nnnn1C1CCCC1)N1CCc2ccccc21` (centres undefined), which cytotoxicity is on record?
Answer: -8.4%

Question: For `CCOc1ccccc1NC(=O)Cn1nnc(C(=O)Nc2ccccc2Cl)c1N`, which cytotoxicity is on record?
Answer: 3.6%

Question: With `Cc1ccc(S(=O)(=O)c2c(C)nn(C(C)(C)C)c2OC(=O)C2CCCC2)cc1` as the compound, how does the cytotoxicity read?
Answer: -5.1%

Question: For `Cc1nc(CN2CCN(C(=O)NC3(c4ccccc4)CC3)CC2)cs1`, which cytotoxicity is on record?
Answer: -4.3%

Question: With `CCc1oc(C(=O)O)cc1CN(CC)CC` as the compound, how does the cytotoxicity read?
Answer: -3.6%

Question: For `O=C(CCNC(=O)Cn1ccc2ccccc2c1=O)NCCCN1CCN(c2ccccc2F)CC1`, which cytotoxicity is on record?
Answer: -16.9%

Question: For `CC1=Nn2c(nnc2C2CCCCC2)SC1`, which cytotoxicity is on record?
Answer: -19%

Question: For `CCOc1ccccc1C1CC(=O)NC2=C1C(=O)CCC2` (centres undefined), which cytotoxicity is on record?
Answer: 16.8%

Question: For `CCCCNC(=O)C(C#N)c1nc2ccccc2nc1N1CCCC1` (centres undefined), which cytotoxicity is on record?
Answer: -16.3%

Question: Which cytotoxicity does the source give for `CCOc1ccc(N(CC(=O)NCc2cccs2)S(=O)(=O)c2c(C)noc2C)cc1` here?
Answer: -1.7%

Question: Which cytotoxicity does the source give for `COc1cc(C(=O)Nc2ccc(NC(=O)c3ccco3)nc2)cc(OC)c1OC` here?
Answer: -3.4%

Question: For `COc1ccc(N2CCN(C(=O)CN=C3NS(=O)(=O)C(c4ccc(C)cc4)=C3C)CC2)cc1`, which cytotoxicity is on record?
Answer: -1.4%

Question: Which cytotoxicity does the source give for `O=C(Nc1ccc2nn(-c3ccccc3)nc2c1)c1ccc(Br)o1` here?
Answer: 13.2%

Question: Which cytotoxicity does the source give for `CCCCNS(=O)(=O)c1ccc2nc(SCC(=O)c3ccc(C#N)cc3)[nH]c2c1` here?
Answer: 10.9%

Question: With `Cc1c(C(=O)OC2CCCC2)[nH]c2c1C(=O)CC(c1ccco1)C2` (centres undefined) as the compound, how does the cytotoxicity read?
Answer: 53.7% (active)

Question: For `COCc1cc(=O)[nH]c(Nc2nc3ccccc3o2)n1`, which cytotoxicity is on record?
Answer: 28.8%

Question: For `CCCNC(=O)Nc1cc(OCC)c(N2CCOCC2)cc1OCC`, which cytotoxicity is on record?
Answer: 2.8%

Question: Which cytotoxicity does the source give for `CC(C)CNC(=O)c1c(N)n(/N=C/c2ccccn2)c2nc3ccccc3nc12` here?
Answer: 1.7%

Question: With `O=C1C(C=Nc2ccccc2O)=C(O)c2ccccc21` as the compound, how does the cytotoxicity read?
Answer: 13.8%

Question: Which cytotoxicity does the source give for `Cc1cc2n(n1)C(c1ccc(N(C)C)cc1)Nc1ccccc1-2` (centres undefined) here?
Answer: 23.5%

Question: With `CCc1c(C)nc2ncnn2c1NCCc1ccc(OC)c(OC)c1` as the compound, how does the cytotoxicity read?
Answer: -12.5%

Question: Which cytotoxicity does the source give for `CN1C(=O)CSc2ccc(NC(=O)N3CCC(N4CCCCC4)CC3)cc21` here?
Answer: -15.1%

Question: Which cytotoxicity does the source give for `COC(=O)c1ccc(S(=O)(=O)N2C3CCC2CC(NC(=O)NC2CCCCC2)C3)cc1` (centres undefined) here?
Answer: -5.3%

Question: Which cytotoxicity does the source give for `CCOC(=O)C1=C(C)NC2=C(C(=O)CCC2)C1c1cc(OC)ccc1OC` (centres undefined) here?
Answer: 1.4%

Question: For `O=C(CN1CCc2ccccc2C1)Nc1ccccc1N1CCCCCC1`, which cytotoxicity is on record?
Answer: 62.4% (active)

Question: Which cytotoxicity does the source give for `CC1(C)Cc2c(sc3c2c(=N)n(Cc2ccco2)c(=O)n3CC(=O)Nc2ccc(Cl)cc2)CO1` here?
Answer: 52.6% (active)

Question: With `[O-][n+]1onc2c1CCc1nnc(-c3ccccc3)cc1-2` as the compound, how does the cytotoxicity read?
Answer: 8.2%

Question: Which cytotoxicity does the source give for `CCOC(=O)c1c(CN2CCN(CCO)CC2)n(C)c2cc(Br)c(OC)cc12` here?
Answer: 98.7% (active)

Question: For `Cc1nc(N2CCCC2)c2nnn(Cc3ccccc3Cl)c2n1`, which cytotoxicity is on record?
Answer: -7.7%

Question: With `COC(=O)CN(c1cc(C(F)(F)F)ccc1Cl)S(C)(=O)=O` as the compound, how does the cytotoxicity read?
Answer: -0.9%

Question: For `CCOC(=O)c1sc2nc(N3CCCC3)c3c(c2c1N)CC(C)(C)OC3`, which cytotoxicity is on record?
Answer: -3%

Question: Which cytotoxicity does the source give for `NC(=O)c1ccc(N2CCCCC2)c(N2C(=O)C3C4C=CC(C4)C3C2=O)c1` (centres undefined) here?
Answer: 2.5%

Question: Which cytotoxicity does the source give for `CC(=O)Nc1ccc(S(=O)(=O)N2CCC(NC(C)=O)(c3cccc(F)c3)CC2)cc1` here?
Answer: 8%
